# Data reported in publication PMC7862700, “An all-to-all approach to the identification of sequence-specific readers for epigenetic DNA modifications on cytosine”.
# What was measured:
# Experiment in all cases: DAPPL (digital affinity profiling via proximity ligation, sequencing); 10 mM Tris-HCl pH 7.5, 50 mM NaCl, 1 mM DTT, 4% glycerol, room temperature, 30 min; GST-TFs on glutathione beads, 16-mer random dsDNA library, 0.1% formaldehyde crosslink after washing; high values mean tight binding
# FEV = biological target: T1, FEV (Homo sapiens, UniProt Q99581 1-238); conditions: protein: recombinant; tags: N-terminal GST; dsDNA, one strand shown
# T1 sequence: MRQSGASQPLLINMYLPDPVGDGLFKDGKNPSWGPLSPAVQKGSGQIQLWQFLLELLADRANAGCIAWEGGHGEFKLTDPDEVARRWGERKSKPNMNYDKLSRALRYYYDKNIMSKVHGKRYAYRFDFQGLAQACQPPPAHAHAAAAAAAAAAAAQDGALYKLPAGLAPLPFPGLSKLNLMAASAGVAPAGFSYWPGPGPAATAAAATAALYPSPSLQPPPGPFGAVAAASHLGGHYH
# In short: (§1)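 Pools of DNA-barcoded human transcription factors, expressed in yeast as GST fusions on glutathione beads and combined with a tag-only sample, were incubated with 200 nmole of a 16-mer random double-stranded DNA library. Incubation took 30 min at room temperature in Tris/NaCl/DTT/glycerol buffer and was followed by washing, 0.1% formaldehyde crosslinking, proximity ligation (BsaI/T4 ligase, 1 h, 37 °C), PCR amplification and sequencing on an Illumina NextSeq500. Binding signal is the ratio of a hexamer's read frequency for a factor to its frequency for the tag-only sample.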
# ETV5 = ETV5 (Homo sapiens, UniProt P41161 1-510); conditions: protein: recombinant; tags: N-terminal GST; dsDNA, one strand shown
# ETV5, sequence (P41161 whole entry): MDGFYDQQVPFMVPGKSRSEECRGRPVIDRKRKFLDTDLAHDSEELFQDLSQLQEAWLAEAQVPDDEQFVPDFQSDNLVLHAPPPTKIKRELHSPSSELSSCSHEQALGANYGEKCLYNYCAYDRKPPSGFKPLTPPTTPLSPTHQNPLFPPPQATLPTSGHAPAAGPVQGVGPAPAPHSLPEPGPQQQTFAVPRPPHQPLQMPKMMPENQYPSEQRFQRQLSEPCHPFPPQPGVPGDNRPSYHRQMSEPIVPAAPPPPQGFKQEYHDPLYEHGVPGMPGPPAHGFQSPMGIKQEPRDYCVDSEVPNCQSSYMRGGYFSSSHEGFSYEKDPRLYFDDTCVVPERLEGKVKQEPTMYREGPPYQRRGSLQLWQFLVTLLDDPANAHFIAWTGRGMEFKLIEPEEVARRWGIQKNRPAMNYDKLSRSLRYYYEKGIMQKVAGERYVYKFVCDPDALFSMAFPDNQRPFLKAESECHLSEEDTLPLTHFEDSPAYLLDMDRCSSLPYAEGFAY
# In short: as §1
# HSF1 = HSF1 (Homo sapiens, UniProt Q00613 1-529); conditions: protein: recombinant; tags: N-terminal GST; chain copies: 3; dsDNA, one strand shown
# HSF1, sequence (Q00613 whole entry): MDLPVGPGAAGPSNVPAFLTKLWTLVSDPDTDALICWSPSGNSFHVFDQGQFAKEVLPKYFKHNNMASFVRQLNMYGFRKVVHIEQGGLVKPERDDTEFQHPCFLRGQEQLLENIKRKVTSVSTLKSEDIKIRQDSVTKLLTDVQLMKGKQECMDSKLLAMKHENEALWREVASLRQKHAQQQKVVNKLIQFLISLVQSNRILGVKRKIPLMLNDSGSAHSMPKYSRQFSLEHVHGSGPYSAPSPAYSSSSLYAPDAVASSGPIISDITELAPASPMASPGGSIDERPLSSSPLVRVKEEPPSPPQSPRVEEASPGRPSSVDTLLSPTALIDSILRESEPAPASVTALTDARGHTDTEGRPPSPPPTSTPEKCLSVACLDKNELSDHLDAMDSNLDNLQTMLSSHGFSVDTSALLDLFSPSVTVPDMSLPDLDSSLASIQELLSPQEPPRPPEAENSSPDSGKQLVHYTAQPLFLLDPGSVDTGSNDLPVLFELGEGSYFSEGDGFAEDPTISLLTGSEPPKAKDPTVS
# In short: as §1
# SPIC = biological target: T2, SPIC (Homo sapiens, UniProt Q8N5J4 1-248); conditions: protein: recombinant; tags: N-terminal GST; dsDNA, one strand shown
# T2 sequence: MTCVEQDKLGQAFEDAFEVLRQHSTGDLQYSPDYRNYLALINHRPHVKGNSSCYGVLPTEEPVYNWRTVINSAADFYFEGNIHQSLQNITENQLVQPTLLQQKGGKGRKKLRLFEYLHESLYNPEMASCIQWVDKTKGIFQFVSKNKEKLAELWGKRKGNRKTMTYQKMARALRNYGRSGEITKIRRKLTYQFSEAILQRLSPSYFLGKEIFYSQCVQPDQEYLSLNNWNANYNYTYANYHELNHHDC
# In short: as §1
# ELF4 = ELF4 (Homo sapiens, UniProt Q99607 1-663); conditions: protein: recombinant; tags: N-terminal GST; dsDNA, one strand shown
# ELF4, sequence (Q99607 whole entry): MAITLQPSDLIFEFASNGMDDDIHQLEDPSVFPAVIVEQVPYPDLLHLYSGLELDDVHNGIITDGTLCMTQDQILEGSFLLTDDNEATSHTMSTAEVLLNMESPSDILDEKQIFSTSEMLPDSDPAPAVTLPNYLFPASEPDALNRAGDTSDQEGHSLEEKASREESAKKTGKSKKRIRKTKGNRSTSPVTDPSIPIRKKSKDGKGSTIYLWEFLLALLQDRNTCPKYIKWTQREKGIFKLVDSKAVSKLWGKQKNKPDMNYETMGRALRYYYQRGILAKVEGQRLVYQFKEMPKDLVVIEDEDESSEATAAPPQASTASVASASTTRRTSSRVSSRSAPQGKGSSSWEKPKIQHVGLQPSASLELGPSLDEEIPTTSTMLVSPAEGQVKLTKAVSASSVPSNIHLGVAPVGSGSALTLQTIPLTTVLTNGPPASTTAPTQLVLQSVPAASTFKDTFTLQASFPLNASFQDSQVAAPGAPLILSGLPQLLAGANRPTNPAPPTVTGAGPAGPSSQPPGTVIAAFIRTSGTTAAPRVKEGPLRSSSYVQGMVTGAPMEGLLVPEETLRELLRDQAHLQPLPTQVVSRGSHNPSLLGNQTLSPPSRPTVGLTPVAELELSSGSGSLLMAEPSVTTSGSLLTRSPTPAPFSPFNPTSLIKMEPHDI
# In short: as §1
# ELK4 = biological target: T3, ELK4 (Homo sapiens, UniProt P28324-2 1-405); conditions: protein: recombinant; tags: N-terminal GST; dsDNA, one strand shown
# T3 sequence: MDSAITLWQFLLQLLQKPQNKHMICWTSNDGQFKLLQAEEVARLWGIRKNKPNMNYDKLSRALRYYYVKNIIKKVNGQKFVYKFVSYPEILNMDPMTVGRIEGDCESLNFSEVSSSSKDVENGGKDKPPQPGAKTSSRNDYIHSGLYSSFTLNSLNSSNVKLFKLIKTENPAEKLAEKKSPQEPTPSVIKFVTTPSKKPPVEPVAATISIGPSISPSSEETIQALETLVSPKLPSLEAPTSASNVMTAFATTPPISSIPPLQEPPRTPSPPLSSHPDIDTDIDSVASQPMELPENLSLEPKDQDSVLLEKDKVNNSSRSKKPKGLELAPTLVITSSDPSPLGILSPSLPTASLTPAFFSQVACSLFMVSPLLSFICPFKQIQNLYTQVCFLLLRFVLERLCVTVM
# In short: as §1
# ETV2 = biological target: T4, ETV2 (Homo sapiens, UniProt O00321 1-342); conditions: protein: recombinant; tags: N-terminal GST; dsDNA, one strand shown
# T4 sequence: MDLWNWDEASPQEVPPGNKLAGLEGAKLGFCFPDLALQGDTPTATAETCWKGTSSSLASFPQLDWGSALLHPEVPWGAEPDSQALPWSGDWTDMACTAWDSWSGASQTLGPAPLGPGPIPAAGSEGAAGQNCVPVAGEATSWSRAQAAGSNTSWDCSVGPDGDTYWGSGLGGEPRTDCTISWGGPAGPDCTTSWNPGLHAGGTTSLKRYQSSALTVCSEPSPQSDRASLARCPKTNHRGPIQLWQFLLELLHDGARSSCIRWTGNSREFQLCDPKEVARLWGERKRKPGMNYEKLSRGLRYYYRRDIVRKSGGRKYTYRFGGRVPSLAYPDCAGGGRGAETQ
# In short: as §1
# ELF3 = biological target: T5, ELF3 (Homo sapiens, UniProt P78545 1-371); conditions: protein: recombinant; tags: N-terminal GST; dsDNA, one strand shown
# T5 sequence: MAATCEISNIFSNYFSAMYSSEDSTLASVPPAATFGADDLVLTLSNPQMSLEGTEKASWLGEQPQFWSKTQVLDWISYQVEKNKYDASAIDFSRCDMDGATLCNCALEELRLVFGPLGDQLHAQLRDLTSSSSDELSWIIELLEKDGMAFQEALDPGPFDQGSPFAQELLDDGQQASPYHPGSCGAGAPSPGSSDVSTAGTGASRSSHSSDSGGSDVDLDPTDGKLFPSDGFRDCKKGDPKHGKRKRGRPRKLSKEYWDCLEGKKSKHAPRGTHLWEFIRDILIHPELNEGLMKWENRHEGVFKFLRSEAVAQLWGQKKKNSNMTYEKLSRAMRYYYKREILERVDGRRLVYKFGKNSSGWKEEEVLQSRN
# In short: as §1
# CRX = CRX (Homo sapiens, UniProt O43186 1-299); conditions: protein: recombinant; tags: N-terminal GST; dsDNA, one strand shown
# CRX, sequence (O43186 whole entry): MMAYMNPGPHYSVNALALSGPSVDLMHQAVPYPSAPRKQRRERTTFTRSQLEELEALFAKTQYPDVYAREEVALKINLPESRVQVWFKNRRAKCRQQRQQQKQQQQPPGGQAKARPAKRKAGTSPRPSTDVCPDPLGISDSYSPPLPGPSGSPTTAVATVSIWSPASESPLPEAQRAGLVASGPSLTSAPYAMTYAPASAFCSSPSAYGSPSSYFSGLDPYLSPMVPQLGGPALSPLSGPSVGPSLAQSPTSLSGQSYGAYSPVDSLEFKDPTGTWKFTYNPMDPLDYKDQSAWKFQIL
# In short: as §1
# ETV1 = ETV1 (Homo sapiens, UniProt P50549 1-477); conditions: protein: recombinant; tags: N-terminal GST; dsDNA, one strand shown
# ETV1, sequence (P50549 whole entry): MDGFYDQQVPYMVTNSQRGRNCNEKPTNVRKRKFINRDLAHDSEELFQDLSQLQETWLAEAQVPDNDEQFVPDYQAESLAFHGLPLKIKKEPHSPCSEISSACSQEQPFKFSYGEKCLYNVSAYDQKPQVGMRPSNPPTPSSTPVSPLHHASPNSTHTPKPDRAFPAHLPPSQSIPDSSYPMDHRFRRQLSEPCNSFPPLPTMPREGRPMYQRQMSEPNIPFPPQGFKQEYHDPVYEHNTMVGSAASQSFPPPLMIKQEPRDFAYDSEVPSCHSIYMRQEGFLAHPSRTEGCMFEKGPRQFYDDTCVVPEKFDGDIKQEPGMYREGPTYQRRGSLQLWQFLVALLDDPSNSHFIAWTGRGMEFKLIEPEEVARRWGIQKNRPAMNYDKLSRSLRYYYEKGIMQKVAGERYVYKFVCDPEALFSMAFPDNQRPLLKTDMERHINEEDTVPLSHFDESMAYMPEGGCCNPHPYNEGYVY
# In short: as §1
sequence,measurement,setting,value
CTCTTC,binding signal,FEV,"1.73 fold enrichment (6-mer frequency, TF over GST control)"
same,binding signal,ETV5,"1.76 fold enrichment (6-mer frequency, TF over GST control)"
same,binding signal,HSF1,"1.25 fold enrichment (6-mer frequency, TF over GST control)"
same,binding signal,SPIC,"1.69 fold enrichment (6-mer frequency, TF over GST control)"
same,binding signal,ELF4,"1.68 fold enrichment (6-mer frequency, TF over GST control)"
same,binding signal,ELK4,"1.66 fold enrichment (6-mer frequency, TF over GST control)"
same,binding signal,ETV2,"1.71 fold enrichment (6-mer frequency, TF over GST control)"
same,binding signal,ELF3,"1.67 fold enrichment (6-mer frequency, TF over GST control)"
same,binding signal,CRX,"1.21 fold enrichment (6-mer frequency, TF over GST control)"
same,binding signal,ETV1,"1.71 fold enrichment (6-mer frequency, TF over GST control)"
